Assay outcomes: PubChem, The Scripps Research Institute Molecular Screening Center
Hits are enriched below; roughly 3.4% of the tested compounds scored in any of these assays.
FBW7 activator – human FBW7 E3 ligase activation, primary screen; Q969H0; 650,000 tested, 0.13% active; normalized activity (activation), % at 26.1 µM; AlphaScreen FBW7–phospho-cyclin E peptide binding, activator screen; AID 1259310; in the data active = normalized activity above about 1.9%;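 note: purified mutant Fbw7 with reduced substrate affinity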
MITF primary – human MITF inhibition, primary screen. O75030. AlphaScreen MITF homodimerization, bead proximity signal. inhibition, % at 2.6 µM. 650,000 tested, 0.91% active. AID 1259374; in the data active = inhibition above about 50%;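 note: 0% = vehicle wells with protein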
Target sequence (O75030 whole entry, looked up): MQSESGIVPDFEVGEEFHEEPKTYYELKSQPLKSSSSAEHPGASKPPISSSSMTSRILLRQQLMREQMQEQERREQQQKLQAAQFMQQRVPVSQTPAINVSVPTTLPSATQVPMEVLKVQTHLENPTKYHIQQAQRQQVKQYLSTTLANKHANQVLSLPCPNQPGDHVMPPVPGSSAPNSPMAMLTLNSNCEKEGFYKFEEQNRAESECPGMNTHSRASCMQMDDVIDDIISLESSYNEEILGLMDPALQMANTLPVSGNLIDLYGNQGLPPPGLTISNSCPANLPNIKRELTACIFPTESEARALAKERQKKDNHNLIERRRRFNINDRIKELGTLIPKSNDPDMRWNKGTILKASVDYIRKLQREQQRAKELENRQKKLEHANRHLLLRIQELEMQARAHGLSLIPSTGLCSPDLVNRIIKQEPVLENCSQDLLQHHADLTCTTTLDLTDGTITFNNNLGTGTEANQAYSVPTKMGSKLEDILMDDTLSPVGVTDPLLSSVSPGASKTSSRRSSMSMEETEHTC
GPR151 ag – activates the human receptor GPR151 | activation, % at 11.2 µM | 650,000 tested, 1% active | PathHunter beta-arrestin GPR151 cells, luminescence | Q8TDV0; in the data active = activation above about 4.9%;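 note: 0% = median of compound wells and 100% = cells with positive control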
TEAD-YAP block – TEAD-YAP interaction inhibition; HEK-TIYL cells, TEAD-Gal4/YAP UAS-luciferase luminescence; inhibition, % at 9.12 µM; 640,000 tested, 1.4% active; AID 1259422; in the data active = inhibition above about 32%;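 note: 0% = median of test compound wells and 100% = reference inhibitor wells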
MITF inh conf – confirmation of human MITF inhibitors. shares compounds with MITF primary. AlphaScreen MITF homodimerization, biotin/His-MITF beads. inhibition, % at 2.6 µM. 4,700 tested, 16% active. AID 1259372;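 active = inhibition above a cutoff derived from the DMSO control wells, cut at about 28% in these data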;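 note: 0% = MITF dimer wells with DMSO only; inhibitors lower the bead chemiluminescence by keeping MITF from dimerizing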
AS interf DR – optically interferes with AlphaScreen signal in dose response; shares compounds with MITF primary; AlphaScreen optical interference counterscreen, cell-free; IC50, µM; 480 tested, 6% active; call rule not given here
AS interf ctr – counter-screen: compounds optically interfering with AlphaScreen; AID 1259376; shares compounds with MITF primary; 4,700 tested, 7.6% active; LysRS AlphaScreen counterscreen, signal interference, triplicate; inhibition, % at 2.6 µM;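 active = inhibition above a cutoff derived from the DMSO control wells, cut at about 30% in these data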
* marks the source's active call; other numbers are inactive results; nt = no result given; ! = not confirmed by another sample.

SMILES | FBW7 activator | MITF primary | GPR151 ag | TEAD-YAP block | MITF inh conf | AS interf ctr | others
O=C(CNCc1cccnc1)Nc1ccccc1N1CCOCC1 | 0.3 | 102.3* | 0.2 | -2.3 | -101.8 | -4.0
COC(=O)C1=C(C)NC(=O)NC1c1cc(Br)c(OC)c(OC)c1 (configuration not stated) | 0.0 | -12.8 | -2.1 | -8.3 | nt | nt
O=C(c1csc(-n2cccc2)n1)N1CCN(c2ccccn2)CC1 | -0.4 | 60.0* | -1.5 | 1.8 | 14.1 | 9.3
O=[N+]([O-])c1cccc(CN2CCN(S(=O)(=O)c3ccc(Cl)cc3)CC2)c1 | 0.1 | 64.1* | -0.8 | 2.7 | 13.0 | 15.6
COc1ccc2c(c1)OC/C(=C\c1cccs1)C2=O | -0.2 | 10.1 | -1.3 | -44.9 | nt | nt
CN(C)CCNc1nc(C2COc3ccccc3O2)nc2ccc(-c3cn[nH]c3)cc12 (configuration not stated) | 0.6 | 51.8*! | -2.4 | -8.7 | 63.6* | -12.5 | AS interf DR=>6.48
COC(=O)CN1C(=O)S/C(=C/c2ccc([N+](=O)[O-])o2)C1=O | 0.0 | 61.7* | -0.2 | -11.1 | 47.0* | 4.4 | AS interf DR=>6.48
CCOC1(OCC)N=C(N)C2(C#N)C(c3cccc(C)c3)C12C#N (configuration not stated) | 0.1 | 56.3* | 0.3 | 17.2 | -1.9 | 6.1
C=CCc1cc(C)ccc1OCCOCCNCCN(C)C | -0.1 | 51.4* | -0.1 | -4.0 | 7.2 | 19.8
CC(/C=N/NC(=O)CN1CCN(C)CC1)=C\c1ccccc1 | 0.7 | 73.0* | 0.2 | 9.1 | 3.1 | -5.0
Cc1ccc(-c2cnc(NCc3cccc([N+](=O)[O-])c3)n2C)cc1 | 0.0 | 65.0* | -0.1 | 6.9 | -2.3 | -2.3
CC1CCCCC1Nc1ncnc2sccc12 (configuration not stated) | -0.1 | 64.3* | 3.1 | 7.4 | 2.0 | 1.6
COc1cccc(CN2CCN(Cc3ccccn3)CC2)c1OC | -0.4 | 63.9* | -0.1 | -7.6 | -4.3 | 13.1
COc1ccccc1CCNC(=O)CSc1ccc(-c2ccc(-n3ccnc3)cc2)nn1 | -0.1 | -8.4 | 1.3 | -6.3 | nt | nt
COc1cc(/C=C/C(=O)Nc2cccc(Br)c2)cc(OC)c1OC | 0.1 | -12.8 | -0.5 | -8.9 | nt | nt
O=S(=O)(c1ccc(Cl)cc1)N1CCN(Cc2cccc(Br)c2)CC1 | -0.1 | 50.7* | 0.6 | 5.5 | 11.1 | 8.2
CC(Sc1nc(-c2ccccc2)cc(C(F)(F)F)n1)C(N)=O (configuration not stated) | 1.4 | 54.0* | 0.8 | 13.3 | 0.6 | 1.6
Fc1ccc(-n2ncc3c(NC4CCCC4)ncnc32)cc1 | -0.1 | -6.2 | -0.1 | -21.9 | nt | nt
Cc1cccc(-n2cc(-c3ccccc3)c3c(NCCC4=CCCCC4)ncnc32)c1 | 0.1 | 7.6 | 2.8 | 12.4 | nt | nt
O=C(NCc1ccccc1)c1cccc(Nc2nccc3ccccc23)n1 | -0.2 | 5.0 | 0.3 | 9.5 | nt | nt
c1cncc(CN2CCN(Cc3ccco3)CC2)c1 | 0.0 | 75.2* | 1.3 | 2.3 | 9.2 | -1.0
CCc1nc2sc(C(=O)OC)c(N)c2c2c1CCCC2 | 0.0 | -15.2 | 0.9 | -4.2 | nt | nt
COc1nc(NCCCN2CCCC2=O)nc(-c2ccc(C(=O)N3CCN(C)CC3)cc2)n1 | 0.1 | 2.4 | 3.0 | 4.2 | nt | nt
CCc1ccccc1NC(=O)CC1Sc2ccc(C(F)(F)F)cc2NC1=O (configuration not stated) | 0.2 | 12.1 | 0.7 | 6.5 | nt | nt
CC(C)n1cnc2c(NCc3ccccc3)nc(-c3ccc(C(N)=O)cc3)nc21 | 0.1 | -6.0 | 1.4 | 8.8 | nt | nt
SMILES | FBW7 activator | MITF primary | GPR151 ag | TEAD-YAP block | MITF inh conf | AS interf ctr | others
O=C(NCC1CCCN(Cc2cccn2-c2nccs2)C1)c1cccs1 (configuration not stated) | -0.1 | 0.8 | -0.9 | -7.6 | nt | nt
CCSc1ccccc1C(=O)NCc1ccc2c(c1)OCO2 | -0.2 | 74.6* | -1.4 | 9.5 | 7.6 | 17.1
COc1cccc(COC(=O)Nc2cc(F)c(-c3cn[nH]c3)cc2OCCN(C)C)c1 | 1.3 | 80.5* | -0.3 | -5.3 | 46.6* | 4.9
Cc1cccc(NC(=O)CNCCCN2CCOCC2)c1C | 0.3 | 75.6* | 1.1 | -1.6 | -13.6 | -6.2
CCCCCC(C)(C)NC(=O)CN1CCOCC1 | 0.0 | 51.1* | -0.1 | -1.6 | 11.1 | 7.7
COc1cc(-c2nc3ccccc3c(=O)n2NC(=O)c2ccccc2F)cc(OC)c1OC | 0.1 | 0.7 | -1.4 | 2.7 | nt | nt
O=C(c1ccccc1)c1cccn1CC(=O)N1CCCCCC1 | 0.0 | 63.4* | 1.0 | 2.5 | 10.3 | 9.9
CCOc1ccc(C(C)NC(=O)c2ccc(F)cc2)cc1 (configuration not stated) | 0.0 | 5.2 | -0.9 | 0.4 | nt | nt
Cc1cn2c3ccccc3n(Cc3ccccc3C)c2n1 | -0.2 | -2.9 | 0.2 | -12.2 | nt | nt
COc1ccccc1CN1CCNC(=O)C1CC(=O)NCCc1ccc(F)cc1 (configuration not stated) | 0.1 | -20.8 | 0.9 | 4.8 | nt | nt
O=C1NC(=S)S/C1=C\c1ccc2c(c1)OCO2 | 0.1 | 10.5 | -0.5 | -2.0 | nt | nt
ClC1(Cl)CC1CNc1ncnc2sc3c(c12)CCC3 (configuration not stated) | -0.1 | 60.0* | 1.4 | 0.5 | 10.3 | 14.1
Cc1nc2nc[nH]n2c(=O)c1NC(=O)c1ccccc1Cl | -0.2 | -2.4 | -0.9 | -0.2 | nt | nt
CCCOC(=O)c1ccc(NC(=O)CSc2ccccc2)cc1 | 0.0 | 3.0 | 0.2 | -10.6 | nt | nt
COc1ccc(F)c(CN2CCC(C3(CCc4ccccc4)NC(=O)NC3=O)CC2)c1 (configuration not stated) | 0.1 | 80.6* | 1.3 | 3.6 | 1.5 | -2.2
O=S(=O)(Nc1cccc2cccnc12)c1ccccc1O | -0.3 | 60.1* | 1.0 | 72.2* | 87.3* | 100.6*
CCCn1c(SC(C(=O)NC(N)=O)C(C)C)nc2ccccc2c1=O (configuration not stated) | 0.1 | 55.5* | -0.7 | 2.6 | 19.3 | 10.3
COc1ccc(OC)c(CN2CCN(Cc3cc(OC)c(OC)cc3[N+](=O)[O-])CC2)c1 | -0.2 | 72.0* | 0.3 | 3.8 | 11.1 | 18.3
COC(=O)c1ccc2c(c1)C1C=CCC1C(c1ccc(F)cc1)N2 (configuration not stated) | -0.7 | -2.0 | 3.8 | -2.2 | nt | nt
COc1cc(OC)cc(C(=O)O/N=C2/CCCc3ccc(OC)cc32)c1 | 0.0 | 7.3 | -0.3 | -1.4 | nt | nt
CCCCCCOC(=S)SCC(=O)Nc1ccccc1 | 0.0 | -0.2 | -1.0 | -3.6 | nt | nt
Cc1sc2nc(C)n3c(=O)n(CC(=O)NCc4ccco4)nc3c2c1C | 0.0 | 51.1* | 1.7 | 4.9 | 29.3* | 8.9 | AS interf DR=>6.48
COc1ccc(N(CC(=O)Nc2cccc([N+](=O)[O-])c2)S(C)(=O)=O)cc1 | 0.3 | -13.4 | 0.9 | 5.5 | nt | nt
O=C(NCCN1CCOCC1)c1cccc(-c2ccccc2)c1 | -0.1 | 75.5* | 0.1 | -4.9 | 11.3 | 5.7
